Consider 34 compounds from PubChem BioAssay (NCI).

Compounds without any hit were thinned out: in the full panel of roughly 83,000, 20% have a hit.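 Note: values are percent growth. 100 is the growth of untreated cells, values between 100 and 0 indicate rising inhibition; between -100 and 0 indicates cell death.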 Calls of active or inactive are those of the source. The calls were made as follows: active = growth percent below 10; inactive = the rest.

The test system of the assay is MCF7 breast. In words: NCI-60 one-dose screen, 48 h (100 = growth as untreated, 0 = no growth, -100 = all killed). Particulars: 10 µM.
`O=C(/C=C/Nc1ccc(F)cc1F)c1ccc2c(c1)Nc1ccccc1S2`: the growth was 37.9% (inactive).

On to `C=C1CC[C@H](C(=C)C)[C@H]2C=C(C)C(=O)C3=C(C(=O)[C@@](C)(O)C3)[C@H]12`, for which the growth is -70.5% (active).

Regarding `CN(CCO)c1oc(-c2ccccc2)nc1[P+](c1ccccc1)(c1ccccc1)c1ccccc1`, the growth is 0.978% (active).

Take `O=C(CNc1nc(-c2ccccc2)cs1)Nc1ccc([N+](=O)[O-])cc1Cl`: the growth is 9.27% (active).

For `COc1ccc(CCN2C(=O)/C(=C/c3csc(C#N)n3)SC2=S)cc1OC`, the growth is -15.9% (active).

Consider `Cc1ccc([N+](=O)[O-])c(C(=O)Nc2ccc(-c3ccc4c(c3)NC(=O)/C4=C\c3ccc[nH]3)cc2)c1`, for which the growth was -47.7% (active).

`COc1ccc(-c2nc(S(=O)(=O)c3ccccc3)c(S(C)(=O)=O)o2)cc1`: the growth was -57.5% (active).

Take `Cc1ccc(-c2ccc(SCC(=O)Nc3ccc(Cl)c(C(F)(F)F)c3)nn2)cc1`: the growth is 15.9% (inactive).

With `Cc1ccn2c(C(=O)c3ccc(Br)cc3)cc(-c3cc(-c4ccc(N(C)C)cc4)c(C#N)c(N)n3)c2c1`, the growth is 46.2% (inactive).

As for `O=c1[nH]c2ccccc2cc1CSc1ccc(Nc2nccc(-c3ccc(Cl)cc3)n2)cc1`, the growth was -5.81% (active).

Regarding `CC1(C)CC[C@]2(C(=O)Nc3ccccc3)CC[C@]3(C)C(=CC[C@@H]4[C@@]5(C)CC[C@H](N)C(C)(C)[C@@H]5CC[C@]43C)[C@H]2C1`, the growth was -73.8% (active).

As for `Cc1ccc(NC(=O)NCn2c(=O)[nH]c3ccccc3c2=O)cc1`, the growth was 72% (inactive).

In the case of `COc1cc(/C=C/C(=O)c2cc(OC)c(OC)c(OC)c2)ccc1Oc1nc(Nc2ccc(F)cc2)nc(N(C)C)n1`, the growth was 2.35% (active).

With `Cn1cc(/C=N/Nc2ccnc3cc(Cl)ccc23)c2ccccc21`, the growth is -78.4% (active).

As to `N#Cc1ccc(-c2nn(-c3ccc(C(=O)O)cc3)cc2CNc2cc(Cl)cc(C(F)(F)F)c2)cc1`, the growth was 5.75% (active).

Regarding `O=C1NC(=NC23CC4CC(CC(C4)C2)C3)N/C1=C\c1ccc2ncccc2n1`, the growth is -19.4% (active).

Turning to `COc1ccc(/C=C/C(=O)c2ccc(NC(=O)CN3C(=O)NC(C)(c4ccccc4)C3=O)cc2)cc1` (centres undefined), the growth is 4.86% (active).

For the compound `O=C(c1ccc(Cl)cc1)C1[C@H](c2ccccc2Br)[C@@H](c2ccccc2)NC12C(=O)Nc1ccc(Cl)cc12` (some centres undefined), the growth was 0.103% (active).

For `O=C1CCC(N2Cc3cc(NC(=O)COc4ccccc4)ccc3C2=O)C(=O)N1` (centres undefined), the growth was 70.3% (inactive).

Consider `CC1(c2ccccc2)NC(=O)N(CC(=O)Nc2ccc(C(=O)/C=C/c3ccc(Cl)cc3)cc2)C1=O` (centres undefined), for which the growth was -66.6% (active).

Consider `C#CCNC(=O)CCC(=O)OC[C@]12CC[C@@H](C(=C)C)[C@@H]1C1CC[C@@H]3[C@@]4(C)CCCNC(C)(C)[C@@H]4CC[C@@]3(C)[C@]1(C)CC2` (some centres undefined), for which the growth was -65.7% (active).

As to `CCCn1c(=O)c2[nH]c(-c3ccc(OCc4nc5ccc(F)cc5[nH]4)cc3)nc2n(CCC)c1=O`, the growth was 8.76% (active).

As to `COC[C@@H](CC(C)C)N=C1NC(=O)/C(=C/c2ccc3ncsc3c2)N1`, the growth was -17.7% (active).

As to `COc1ccc(C=CC(=O)c2ccc(-n3c(C)nc4c(cnn4-c4ccccc4)c3=O)cc2)cc1`, the growth is 8.3% (active).

As for `O=C(c1ccc(Cl)cc1)C1[C@H](c2ccccc2Br)[C@@H](c2ccccc2)NC12C(=O)Nc1ccc(Br)cc12` (some centres undefined), the growth is -2.68% (active).

On to `O=C(Nc1cccc(C(F)(F)F)c1)c1cncc(C#Cc2cnc3ccc(N4CCOCC4)nn23)c1`, for which the growth is -30% (active).

On to `N#Cc1c(-c2ccc(F)cc2)nc(SCc2ccc([N+](=O)[O-])cc2)nc1N1CCOCC1`, for which the growth was 58.5% (inactive).

For `NS(=O)(=O)c1ccc(NC(=O)CSc2ccc(-c3ccc(Cl)cc3)nn2)c(Br)c1`, the growth was 26.8% (inactive).

Turning to `CC(=O)NCC1=C(C)C=C2C(=O)[C@](C)(O)C3(CC3)C(C)=C21`, the growth was 3.29% (active).

With `CC(=O)Nc1nc(-c2ccc(N3CCN(C)CC3)c(NS(=O)(=O)c3cccc4c(N(C)C)cccc34)c2)cs1`, the growth was 34.9% (inactive).

For `O=C(CSc1nnc(-c2ccc3nc(-c4ccc(Cl)cc4)[nH]c3c2)o1)Nc1ccc(Br)cc1`, the growth is -25% (active).

For the compound `COc1cc2c3c(n(CCCNCCO)c(=O)c2cc1OC)-c1nc2c(cc1C3=O)OCO2`, the growth is -11.4% (active).

Consider `Cc1ccc(NCC(=O)Nn2c(COc3ccccc3)nc3ccccc3c2=O)cc1`, for which the growth was 82% (inactive).

Take `O=C(c1ccccc1)n1ccc(-c2cc3cc(Br)ccc3oc2=O)n1`: the growth is -8.53% (active).
